About 2,000 (36%) of roughly 5,500 compounds were called active. About 18% were inconclusive and are not listed. Some of the results follow. Values without a mark were called inactive. Rule as the data show it: active = normalized growth mostly below about 0.91 (no sharp cut-off); inconclusive = no clear call, values can overlap the other calls; inactive = mostly above about 0.92.
Assay: chemical genetic growth profiling, strain panel (AID 1159580);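 also: tested at 20 µM; growth read once vehicle control cultures reached saturation at 30 °C; 1 = growth at the plate median or of vehicle wells; lower values mean less growth of the strain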
Settings: growth OD
[1] = S. cerevisiae deletion strains, locus YHR030C, strain SLT2, stronger effect = lower value
[2] = S. cerevisiae deletion strains, locus YHR079C, strain IRE1, stronger effect = lower value
[3] = S. cerevisiae deletion strains, locus YJL095W, strain BCK1, stronger effect = lower value
[4] = S. cerevisiae deletion strains, locus YJR066W, strain TOR1, stronger effect = lower value
[5] = S. cerevisiae deletion strains, locus YLR113W, strain HOG1, stronger effect = lower value
[6] = S. cerevisiae deletion strains, locus YNL183C, strain NPR1, stronger effect = lower value
[7] = S. cerevisiae deletion strains, locus YOR231W, strain MKK1, stronger effect = lower value
[8] = S. cerevisiae deletion strains, locus YPL256C, strain CLN2, stronger effect = lower value

## CCCCOC(=O)c1ccc(O)cc1
[1]
  normalized growth: 0.854 (active)
[2]
  normalized growth: 0.879
[3]
  normalized growth: 0.895
[4]
  normalized growth: 0.934
[5]
  normalized growth: 0.768 (active)
[6]
  normalized growth: 0.892
[7]
  normalized growth: 0.951
[8]
  normalized growth: 0.799 (active)

## CCOC(=O)c1ccc(O)cc1
S. cerevisiae deletion strains, locus YAL021C, strain ccr4, stronger effect = lower value
  normalized growth: 1.03
S. cerevisiae deletion strains, locus YAL026C, strain drs2, stronger effect = lower value
  normalized growth: 1.02
S. cerevisiae deletion strains, locus YAL030W, strain snc1, stronger effect = lower value
  normalized growth: 1.01
S. cerevisiae deletion strains, locus YBL061C, strain skt5, stronger effect = lower value
  normalized growth: 1.01
S. cerevisiae deletion strains, locus YBR009C, strain hhf1, stronger effect = lower value
  normalized growth: 0.999
S. cerevisiae deletion strains, locus YBR023C, strain chs3, stronger effect = lower value
  normalized growth: 1.01
S. cerevisiae deletion strains, locus YBR171W, strain sec66, stronger effect = lower value
  normalized growth: 1.01
S. cerevisiae deletion strains, locus YBR231C, strain swc5, stronger effect = lower value
  normalized growth: 1.02
S. cerevisiae deletion strains, locus YBR279W, strain paf1, stronger effect = lower value
  normalized growth: 1.02
S. cerevisiae deletion strains, locus YCL011C, strain gbp2, stronger effect = lower value
  normalized growth: 1
S. cerevisiae deletion strains, locus YCL016C, strain dcc1, stronger effect = lower value
  normalized growth: 1
S. cerevisiae deletion strains, locus YCL061C, strain MRC1, stronger effect = lower value
  normalized growth: 1.01
S. cerevisiae deletion strains, locus YCL069W, strain vba3, stronger effect = lower value
  normalized growth: 1.01
S. cerevisiae deletion strains, locus YCR088W, strain abp1, stronger effect = lower value
  normalized growth: 1.01
S. cerevisiae deletion strains, locus YDL005C, strain med2, stronger effect = lower value
  normalized growth: 1.02
S. cerevisiae deletion strains, locus YDL040C, strain nat1, stronger effect = lower value
  normalized growth: 1.01
S. cerevisiae deletion strains, locus YDR001C, strain nth1, stronger effect = lower value
  normalized growth: 1.01
S. cerevisiae deletion strains, locus YDR069C, strain doa4, stronger effect = lower value
  normalized growth: 1.02
S. cerevisiae deletion strains, locus YDR137W, strain rgp1, stronger effect = lower value
  normalized growth: 1.03
S. cerevisiae deletion strains, locus YDR159W, strain sac3, stronger effect = lower value
  normalized growth: 0.994
S. cerevisiae deletion strains, locus YDR195W, strain ref2
  normalized growth: 1.06
S. cerevisiae deletion strains, locus YDR297W, strain sur2, stronger effect = lower value
  normalized growth: 1.02
S. cerevisiae deletion strains, locus YDR334W, strain swr1, stronger effect = lower value
  normalized growth: 1.02
S. cerevisiae deletion strains, locus YDR335W, strain msn5, stronger effect = lower value
  normalized growth: 1.01
S. cerevisiae deletion strains, locus YDR392W, strain spt3, stronger effect = lower value
  normalized growth: 0.941
S. cerevisiae deletion strains, locus YEL003W, strain gim4, stronger effect = lower value
  normalized growth: 1.02
S. cerevisiae deletion strains, locus YEL037C, strain rad23, stronger effect = lower value
  normalized growth: 1.02
S. cerevisiae deletion strains, locus YEL061C, strain CIN8 (second series), stronger effect = lower value
  normalized growth: 1.01
S. cerevisiae deletion strains, locus YER015W, strain faa2, stronger effect = lower value
  normalized growth: 1.02
S. cerevisiae deletion strains, locus YER016W, strain bim1, stronger effect = lower value
  normalized growth: 1
S. cerevisiae deletion strains, locus YER111C, strain swi4, stronger effect = lower value
  normalized growth: 1.01
S. cerevisiae deletion strains, locus YER155C, strain BEM2 (second series), stronger effect = lower value
  normalized growth: 0.975
S. cerevisiae deletion strains, locus YFR010W, strain ubp6, stronger effect = lower value
  normalized growth: 1.01
S. cerevisiae deletion strains, locus YGL167C, strain pmr1, stronger effect = lower value
  normalized growth: 1.01
S. cerevisiae deletion strains, locus YGL173C, strain kem1, stronger effect = lower value
  normalized growth: 1.02
S. cerevisiae deletion strains, locus YGL227W, strain vid30, stronger effect = lower value
  normalized growth: 1.01
S. cerevisiae deletion strains, locus YGL240W, strain doc1, stronger effect = lower value
  normalized growth: 0.985
S. cerevisiae deletion strains, locus YGL253W, strain hxk2, stronger effect = lower value
  normalized growth: 1.01
S. cerevisiae deletion strains, locus YHR013C, strain ard1, stronger effect = lower value
  normalized growth: 1.05
S. cerevisiae deletion strains, locus YHR027C, strain rpn1, stronger effect = lower value
  normalized growth: 1.01
[1]
  normalized growth: 1.02
[2]
  normalized growth: 1.01
S. cerevisiae deletion strains, locus YHR142W, strain chs7, stronger effect = lower value
  normalized growth: 1.01
S. cerevisiae deletion strains, locus YJL092W, strain hpr5, stronger effect = lower value
  normalized growth: 1.02
S. cerevisiae deletion strains, locus YJL095W, strain BCK1 (second series), stronger effect = lower value
  normalized growth: 1
[3]
  normalized growth: 1.01
S. cerevisiae deletion strains, locus YJL115W, strain asf1, stronger effect = lower value
  normalized growth: 1.03
S. cerevisiae deletion strains, locus YJL129C, strain trk1, stronger effect = lower value
  normalized growth: 1.03
S. cerevisiae deletion strains, locus YJL154C, strain vps35, stronger effect = lower value
  normalized growth: 1.01
S. cerevisiae deletion strains, locus YJL164C, strain tpk1, stronger effect = lower value
  normalized growth: 0.995
S. cerevisiae deletion strains, locus YJL166W, strain qcr8, stronger effect = lower value
  normalized growth: 0.997
S. cerevisiae deletion strains, locus YJL187C, strain SWE1, stronger effect = lower value
  normalized growth: 1.02
[4]
  normalized growth: 0.958
S. cerevisiae deletion strains, locus YKL160W, strain elf1, stronger effect = lower value
  normalized growth: 1
S. cerevisiae deletion strains, locus YKR026C, strain gcn3, stronger effect = lower value
  normalized growth: 0.995
S. cerevisiae deletion strains, locus YKR091W, strain srl3, stronger effect = lower value
  normalized growth: 1.01
S. cerevisiae deletion strains, locus YLL001W, strain dnm1, stronger effect = lower value
  normalized growth: 0.989
S. cerevisiae deletion strains, locus YLL026W, stronger effect = lower value
  normalized growth: 1.01
S. cerevisiae deletion strains, locus YLL041C, strain sdh2, stronger effect = lower value
  normalized growth: 1.01
S. cerevisiae deletion strains, locus YLR027C, strain aat2, stronger effect = lower value
  normalized growth: 1
[5]
  normalized growth: 0.966
S. cerevisiae deletion strains, locus YLR221C, strain rsa3, stronger effect = lower value
  normalized growth: 0.999
S. cerevisiae deletion strains, locus YLR258W, strain gsy2, stronger effect = lower value
  normalized growth: 1.01
S. cerevisiae deletion strains, locus YLR262C, strain YPT6 (second series), stronger effect = lower value
  normalized growth: 1.03
S. cerevisiae deletion strains, locus YLR320W, strain mms22, stronger effect = lower value
  normalized growth: 0.992
S. cerevisiae deletion strains, locus YLR342W, strain FKS1, stronger effect = lower value
  normalized growth: 1.02
S. cerevisiae deletion strains, locus YLR357W, strain rsc2, stronger effect = lower value
  normalized growth: 1.03
S. cerevisiae deletion strains, locus YLR370C, strain arc18, stronger effect = lower value
  normalized growth: 1.01
S. cerevisiae deletion strains, locus YLR384C, strain iki3, stronger effect = lower value
  normalized growth: 1.02
S. cerevisiae deletion strains, locus YML120C, strain ndi1, stronger effect = lower value
  normalized growth: 0.998
S. cerevisiae deletion strains, locus YMR058W, strain fet3, stronger effect = lower value
  normalized growth: 1.02
S. cerevisiae deletion strains, locus YMR125W, strain sto1, stronger effect = lower value
  normalized growth: 1.03
S. cerevisiae deletion strains, locus YMR129W, stronger effect = lower value
  normalized growth: 1.02
S. cerevisiae deletion strains, locus YMR205C, strain PFK2, stronger effect = lower value
  normalized growth: 1.02
S. cerevisiae deletion strains, locus YMR231W, strain pep5, stronger effect = lower value
  normalized growth: 1.02
S. cerevisiae deletion strains, locus YNL071W, strain lat1, stronger effect = lower value
  normalized growth: 1.01
[6]
  normalized growth: 0.962
S. cerevisiae deletion strains, locus YNL209W, strain ssb2, stronger effect = lower value
  normalized growth: 1.02
S. cerevisiae deletion strains, locus YNL248C, strain rpa49, stronger effect = lower value
  normalized growth: 1.02
S. cerevisiae deletion strains, locus YNL322C, strain KRE1 (second series), stronger effect = lower value
  normalized growth: 1.01
S. cerevisiae deletion strains, locus YNR049C, strain mso1, stronger effect = lower value
  normalized growth: 1.01
S. cerevisiae deletion strains, locus YOR001W, strain rrp6, stronger effect = lower value
  normalized growth: 1.01
S. cerevisiae deletion strains, locus YOR070C, strain gyp1, stronger effect = lower value
  normalized growth: 1.01
S. cerevisiae deletion strains, locus YOR080W, strain dia2, stronger effect = lower value
  normalized growth: 1.02
S. cerevisiae deletion strains, locus YOR083W, strain WHI5, stronger effect = lower value
  normalized growth: 1
S. cerevisiae deletion strains, locus YOR106W, strain vam3, stronger effect = lower value
  normalized growth: 1.02
[7]
  normalized growth: 1
S. cerevisiae deletion strains, locus YOR265W, strain rbl2, stronger effect = lower value
  normalized growth: 1.01
S. cerevisiae deletion strains, locus YOR270C, strain vph1, stronger effect = lower value
  normalized growth: 0.988
S. cerevisiae deletion strains, locus YOR290C, strain snf2, stronger effect = lower value
  normalized growth: 0.975
S. cerevisiae deletion strains, locus YPL051W, strain arl3, stronger effect = lower value
  normalized growth: 0.998
S. cerevisiae deletion strains, locus YPL078C, strain atp4, stronger effect = lower value
  normalized growth: 1
S. cerevisiae deletion strains, locus YPL106C, strain sse1, stronger effect = lower value
  normalized growth: 1
S. cerevisiae deletion strains, locus YPL240C, strain hsp82, stronger effect = lower value
  normalized growth: 1.01
[8]
  normalized growth: 1.01

## Nc1cc2c(cc1Cl)C(=O)NC2=O
S. cerevisiae deletion strains, locus YAL013W, strain DEP1, stronger effect = lower value
  normalized growth: 0.995
S. cerevisiae deletion strains, locus YBR229C, strain ROT2, stronger effect = lower value
  normalized growth: 0.999
S. cerevisiae deletion strains, locus YDL101C, strain DUN1, stronger effect = lower value
  normalized growth: 1.02
S. cerevisiae deletion strains, locus YDL134C, strain PPH21, stronger effect = lower value
  normalized growth: 1.02
S. cerevisiae deletion strains, locus YDR150W, strain NUM1, stronger effect = lower value
  normalized growth: 0.929
S. cerevisiae deletion strains, locus YEL061C, strain CIN8, stronger effect = lower value
  normalized growth: 1.01
S. cerevisiae deletion strains, locus YGR078C, strain PAC10, stronger effect = lower value
  normalized growth: 1
[1]
  normalized growth: 1.04
S. cerevisiae deletion strains, locus YHR087W, strain rtc3, stronger effect = lower value
  normalized growth: 0.988
S. cerevisiae deletion strains, locus YJR043C, strain POL32, stronger effect = lower value
  normalized growth: 1.01
S. cerevisiae deletion strains, locus YJR075W, strain HOC1, stronger effect = lower value
  normalized growth: 0.996
S. cerevisiae deletion strains, locus YLR039C, strain RIC1, stronger effect = lower value
  normalized growth: 0.994
S. cerevisiae deletion strains, locus YLR058C, strain SHM2 (second series), stronger effect = lower value
  normalized growth: 1
S. cerevisiae deletion strains, locus YLR085C, strain ARP6, stronger effect = lower value
  normalized growth: 0.98
S. cerevisiae deletion strains, locus YLR262C, strain YPT6, stronger effect = lower value
  normalized growth: 1
S. cerevisiae deletion strains, locus YML094W, strain GIM5, stronger effect = lower value
  normalized growth: 0.985
S. cerevisiae deletion strains, locus YMR219W, strain ESC1, stronger effect = lower value
  normalized growth: 1.01
S. cerevisiae deletion strains, locus YMR263W, strain SAP30, stronger effect = lower value
  normalized growth: 0.984
S. cerevisiae deletion strains, locus YNL153C, strain GIM3, stronger effect = lower value
  normalized growth: 1
S. cerevisiae deletion strains, locus YNL298W, strain CLA4 (second series), stronger effect = lower value
  normalized growth: 1.03
S. cerevisiae deletion strains, locus YNL322C, strain KRE1, stronger effect = lower value
  normalized growth: 0.999
S. cerevisiae deletion strains, locus YNR030W, strain Alg12, stronger effect = lower value
  normalized growth: 0.985
S. cerevisiae deletion strains, locus YOL006C, strain TOP1, stronger effect = lower value
  normalized growth: 1.02
S. cerevisiae deletion strains, locus YPL055C, strain LGE1, stronger effect = lower value
  normalized growth: 0.851
S. cerevisiae deletion strains, locus YPL241C, strain CIN2, stronger effect = lower value
  normalized growth: 0.985
S. cerevisiae deletion strains, locus YPR135W, strain CTF4, stronger effect = lower value
  normalized growth: 1.02
S. cerevisiae strains, strain wild type, stronger effect = lower value
  normalized growth: 1.02
